Screening results as filed in PubChem.
Shown are actives, neighbours in structure and some others; about 3% of the full set was active somewhere.
TexasRed fluor: Texas Red fluorescence interference in TRb-SRC2 counter-screen; AID 1479; TRb/SRC2 Texas Red total fluorescence interference; 280,000 tested, 0.29% active; Potency, µM (titrated, usually from 106 µM), for the others: at the highest dose fluorescence change, negative = quenching; active means well fitted curve in either direction with a large enough effect; inconclusive means small, poorly fitted or top-dose-only effect; further: potency means the concentration at half of the fitted maximal effect; on the % scale 0 is the no-effect control and ±100 the full control effect
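Human TRβ ligand-binding domain (0.6 uM) and Texas Red SRC2 peptide (20 nM) in Tris buffer with 1 uM T3 and 5% DMSO were incubated with pinned compound for 5 hr at ambient temperature. Total fluorescence was computed as S + 2P (555/632 nm).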
Tau fluor counter: counter-screen for tau fibril formation inhibitors | tau K18 P301L Alexa594 fluorescence, heparin fibrillization | Potency, µM (top dose mostly 57.7 µM), inactives show at the highest dose activity change, negative = decrease | 280,000 tested, 0.93% active | AID 1463; further: potency means the concentration at half of the fitted maximal effect; on the % scale 0 is the no-effect control and ±100 the full control effect; nearly all actives have a fitted effect of over 55% in size
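Human K18 P301L tau (15 uM unlabeled plus 0.24 uM Alexa 594-labeled, final) in 100 mM sodium acetate pH 7 was mixed with compound and 20 uM heparin and incubated 6 hr at 37 C.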
TRb-SRC2 inh: TRbeta-SRC2 interaction inhibition | TRbeta-SRC2 peptide binding, fluorescence polarization; receptor liganded with 1 µM T3 | Potency, µM (top dose mostly 106 µM), inactives show top-dose activity change, negative = inhibition, most hits filed as inhibitors | P10828 | 280,000 tested, 0.065% active | AID 1469;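 further: potency means the concentration at half of the fitted maximal effect; plate controls were bound peptide for no effect and peptide without receptor for full effect; nearly all actives have a fitted effect of over 50% in size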
Target sequence (P10828 whole entry, looked up): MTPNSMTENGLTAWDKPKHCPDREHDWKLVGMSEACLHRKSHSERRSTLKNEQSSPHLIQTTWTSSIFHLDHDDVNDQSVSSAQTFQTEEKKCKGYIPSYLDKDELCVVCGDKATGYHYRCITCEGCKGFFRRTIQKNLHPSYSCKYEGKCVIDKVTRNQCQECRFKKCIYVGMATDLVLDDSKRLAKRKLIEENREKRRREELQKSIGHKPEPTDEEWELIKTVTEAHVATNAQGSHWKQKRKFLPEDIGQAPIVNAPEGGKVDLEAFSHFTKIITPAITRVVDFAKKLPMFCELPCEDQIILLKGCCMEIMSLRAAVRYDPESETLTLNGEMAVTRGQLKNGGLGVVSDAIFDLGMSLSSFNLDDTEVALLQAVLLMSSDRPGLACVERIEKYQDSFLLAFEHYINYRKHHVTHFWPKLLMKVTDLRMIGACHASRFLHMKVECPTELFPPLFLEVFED
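Fluorescence polarization of 20 nM Texas Red SRC2 peptide with 0.6 uM human TRb ligand-binding domain, in Tris buffer with 1uM T3 and 5% DMSO. Incubated 5 hr ambient; normalized to unbound and bound controls.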
Tau FP inhib: blocks human tau fibril formation measured by polarization | P10636 | K18 P301L tau heparin fibrillization, Alexa594 FP, 6 h | Potency, µM (highest dose often 57.7 µM), inactives show top-dose activity, negative = inhibition, most hits filed as inhibitors | 280,000 tested, 0.39% active; further: potency means the concentration at half of the fitted maximal effect; on the % scale 0 is the no-effect control and ±100 the full control effect; nearly all actives have a fitted effect of over 55% in size
Target sequence (P10636 561-689 P618L limits assumed): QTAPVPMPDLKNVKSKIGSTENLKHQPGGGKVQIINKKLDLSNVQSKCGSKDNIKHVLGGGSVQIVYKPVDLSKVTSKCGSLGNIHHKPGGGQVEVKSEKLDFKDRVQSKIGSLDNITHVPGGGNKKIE
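FP of Alexa 594-tau after heparin (20 uM) induction. Substrate: human K18 P301L, 15 uM unlabeled, 0.24 uM labeled. Buffer 100 mM sodium acetate pH 7. 6 hr, 37 C.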
Tau fibril ThT: blocks human tau fibril formation measured by thioflavin T | recombinant tau K18 P301L, heparin-induced fibrillization, ThT fluorescence | Potency, µM (highest dose often 57.4 µM), for inactives: at the highest dose activity, negative = inhibition, hits mostly inhibitors | 270,000 tested, 2.1% active; further: potency means the concentration at half of the fitted maximal effect; on the % scale 0 is the no-effect control and ±100 the full control effect; nearly all actives have a fitted effect of over 55% in size
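ThT emission at 510 nm, taken 1 hr after adding 30 uM dye, quantifies aggregates formed when 20 uM heparin acts on human tau K18 P301L for 6 hr at 37 C.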
Tau fibril TEM: Inhibits tau K18 fibrillization by TEM grading. shares compounds with Tau fibril ThT. recombinant tau K18 P301L fibrillization, TEM grading; stronger effect = higher value. fibril grade (0 = clumped fibrils, 4 = only tiny pieces) (concentration not given with the values). 45 tested, 70% active. AID 1719;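 active means compounds whose electron micrographs showed tau fibrils broken into shorter filaments or fragments, graded high on fibril breakup; inconclusive means micrographs gave an unclear fibril picture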
tau fibril sed: reduces sedimented tau K18 P301L aggregates; inhibition, % at 100 µM; recombinant tau K18 P301L (four-repeat tau fragment), sedimentation SDS-PAGE densitometry; 110 tested, 50% active; AID 1720; shares compounds with Tau fibril ThT; in the data active means inhibition above about 40%; inconclusive means no clear call, values can overlap the other calls; inactive means below about 18%
Numbers without * were called inactive; ? = inconclusive; . = no result shown; [ ] = dose if it differs, or a comment. Unless noted, the call rests on the fitted dose curve; in most records, active means well fitted curve in the direction sought with a large enough effect; inconclusive means small, poorly fitted or top-dose-only effect, or another doubt; inactive means no such curve, though single readings can be large; an effect the other way counts as inactive or inconclusive.

SMILES | TexasRed fluor | Tau fluor counter | TRb-SRC2 inh | Tau FP inhib | Tau fibril ThT | tau fibril sed | others
O=C(Nc1ccccc1)Nc1ccccc1 | -0.3% | -22.2% | 3.5% | -0.7% | 0.7% | 6.0
COc1ccc(Nc2nc(-c3sc(NC(C)=O)nc3C)cs2)cc1 | 0.3% | ? | 3.3% | 4.3% | 12.6µM* | 42.0* | Tau fibril TEM=3*
Cn1cc(S(=O)(=O)c2ccc(Cl)cc2)c(=O)c2cc(F)c(N3CCCCCC3)cc21 | 1.6% | -11.8% | -3.8% | -6.1% | -9.0% | .
CCOC(=O)c1nn(-c2ccccc2)c(=O)c2c(NC(=O)c3ccccc3)scc12 | . | . | . | . | . | 2.0
CCOC(=O)c1nn(-c2ccccc2)c(=O)c2c(N)sc(C)c12 | . | . | . | . | . | 4.0
O=C(/C=C/c1ccc([N+](=O)[O-])cc1)NCc1ccccn1 | -1.4% | 5.6% | 6.7% | 6.8% | 2.3% | .
CCOC(=O)c1cccc(Nc2nc(C(=O)OCC)nc3ccccc23)c1 | -1.9% | ? | 3.5% | ? | -3.9% | .
CCOC(=O)c1nn(-c2cccc(C(F)(F)F)c2)c(=O)c2c(N)scc12 | . | . | . | . | . | 41.0*
COc1ccc2oc(-c3ccc(NC(=O)c4ccc(N5CCOCC5)c([N+](=O)[O-])c4)cc3)nc2c1 | -2.5% | -18.6% | -3.6% | -5.7% | 2.82µM* | 12.0 | Tau fibril TEM=0
CCOc1ccc2nc(Cl)c(C3CC(c4ccco4)=NN3S(=O)(=O)c3ccccc3)cc2c1 (configuration not stated) | 1.2% | -3.9% | 1.3% | -9.5% | 8.7% | .
CC12C=C(/C=C/c3ccc(Br)cc3)C(C)(C1)C(c1ccc(Br)cc1)CC2=O (configuration not stated) | 0.6%[11.2 µM] | -2.5%[11.6 µM] | 7.3%[11.2 µM] | -3.9%[11.6 µM] | -4.4%[11.5 µM] | .
COc1ccc(N2CCN(c3oc(-c4ccc(COc5cccc(C)c5)o4)nc3C#N)CC2)cc1 | ? | ? | -5.6% | 5.8% | -15.7% | .
COc1ccc(CNC(=O)Cn2nc(C)n3cccc3c2=O)cc1 | 0.2% | -15.4% | 0.3% | ? | 16.6% | 5.0
Cc1ccc(C(=O)Nc2nc(=O)n(C(=O)C3CC3)s2)cc1 | -3.1% | -22.5% | -14.3% | ? | 8.91µM* | 49.0* | Tau fibril TEM=?
CCOC(=O)c1nn(-c2ccc(Cl)c(Cl)c2)c(=O)c2c(N)scc12 | . | . | . | . | . | 12.0
CC(=O)OC[C@H]1O[C@@H](O/N=C(\C)CCN2CCc3nc(-c4ccccc4)c(-c4ccccc4)cc3C2)[C@H](OC(C)=O)[C@@H](OC(C)=O)[C@H]1OC(C)=O | 1.7%[11.2 µM] | -2.5%[11.6 µM] | 2.5%[11.2 µM] | 0.0%[11.6 µM] | -5.1%[11.5 µM] | .
CCOC(=O)c1nn(-c2ccc(OC)cc2)c(=O)c2c(N)scc12 | 2.6% | ? | 1.0% | ? | 8.91µM* | 66.0* | Tau fibril TEM=2*
CN=Cc1nc(-c2ccccc2)oc1O | -7.5% | -9.2% | -13.5% | 1.8% | -11.7% | .
CCCn1c(=O)c(/C(N)=N/O)nn(-c2cccc(C(F)(F)F)c2)c1=O | -3.6% | -7.3% | -10.2% | -9.2% | 0.2% | .
Cn1c(CNc2ccc(Cl)cc2)nc2ccccc21 | 3.5% | -17.0% | 3.5% | 1.9% | ? | .
O=C(CSCc1nc2ccccc2[nH]1)Nc1ccc(Oc2ccccc2)cc1 | 0.5% | ? | 1.9% | ? | -9.2% | .
O=C(NCCCO)Nc1ccc2nc(-c3ccco3)c(-c3ccco3)nc2c1 | 14.1µM*[quencher] | 7.08µM*[quencher] | 17.6% | ? | ? | 74.0* | Tau fibril TEM=4.5*
CCN(c1ccccc1)S(=O)(=O)c1nnc(NC(=O)C(C)(C)C)s1 | 5.6% | 1.7% | -4.9% | ? | ? | 18.0
Cc1ccc(C(=O)c2ccc(C)cc2)cc1 | 3.0% | 2.2% | 6.1% | -1.9% | 3.2% | .
Cc1cc(C(=O)NCc2ccccc2C)c2c(C)nn(-c3cccc(F)c3)c2n1 | 2.6% | -14.2% | 5.7% | -12.9% | 9.1% | .
SMILES | TexasRed fluor | Tau fluor counter | TRb-SRC2 inh | Tau FP inhib | Tau fibril ThT | tau fibril sed | others
CC(/C=C1\SC(=S)N(NC(=O)c2cccc(O)c2)C1=O)=C\c1ccccc1 | 10.8% | 14.1µM*[quencher] | 13.6% | 14.1µM* | 7.08µM* | ? | Tau fibril TEM=0
CCCCC[n+]1ccn(C2=C([O-])c3ccccc3C(=O)/C2=N\S(=O)(=O)c2ccc(Cl)cc2)c1 | 1.0% | -15.5% | -1.3% | -3.2% | ? | .
Cc1ccccc1N1CC(=O)N(c2ccccc2C)CC1=O | -1.0% | -7.0% | 4.2% | -0.5% | -10.9% | .
COc1cc2c(cc1OC)C(c1ccc(F)cc1)N(c1ccc(F)cc1)C(=O)C2 (configuration not stated) | 6.4% | -22.9% | 0.6% | -7.1% | -13.5% | .
CCOC(=O)c1nn(-c2ccc(C)c(C)c2)c(=O)c2c(N)scc12 | 3.6% | -15.3% | -2.1% | -5.2% | -9.7% | ?
CC12C=C(/C=C/C=C/c3ccccc3)C(C)(C1)C(/C=C/c1ccccc1)CC2=O (configuration not stated) | 1.3%[11.2 µM] | -13.2%[11.6 µM] | 6.1%[11.2 µM] | -8.0%[11.6 µM] | ? | .
CCCn1c(CCC(=O)Nc2ccc(OCC)cc2)nc2cccnc21 | 0.6% | -4.9% | -5.8% | 0.4% | -9.0% | .
Cc1ccc(Cn2c(SCc3ccc(C(=O)O)cc3)nc3cccnc32)cc1 | 3.8% | -2.8% | 7.2% | -3.4% | 0.1% | .
CCc1cc2c(nc1CC)CCN(CC/C(C)=N/O[C@@H]1O[C@H](COC(C)=O)[C@H](OC(C)=O)[C@H](OC(C)=O)[C@H]1OC(C)=O)C2 | 1.9%[11.2 µM] | -7.6%[11.6 µM] | 0.7%[11.2 µM] | 1.2%[11.6 µM] | -7.2%[11.5 µM] | .
CCCn1c(-c2ccc(F)cc2)nc2c(NCCCN(CC)CC)nc(C)nc21 | 4.4% | -1.5% | 0.7% | -11.5% | 7.9% | .
COc1ccc2c(c1)c(CC(=O)Nc1ccc(C(C)=O)cc1)c(C)n2C(=O)c1ccc(Cl)cc1 | -19.5% | ? | 7.5% | ? | ? | 12.0
CN(C(=S)Nc1cccnc1)c1ccc(O)cc1 | -16.2% | ? | 35.5µM* | 3.16µM* | 2µM* | 51.0* | Tau fibril TEM=2*
CC(C)C(C)NC(=O)CSc1nc2scc(-c3ccco3)c2c(=O)n1-c1ccccc1 (configuration not stated) | 6.9% | -29.4% | 11.5% | 4.47µM* | 8.91µM* | 68.0* | Tau fibril TEM=3*
Cc1ccc(Cl)c(NC(=O)Nc2csc3c2CCCC3)c1 | 0.1% | -18.5% | -4.1% | -15.7% | ? | .
